Bioassay records deposited in PubChem by National Center for Advancing Translational Sciences (NCATS).
Rows were chosen to be rich in hits. Some 19% of all compounds tested hit in one or more screens of this group.
TDP1 cell CPT: growth inhibition of DT40 Tdp1-/-;hTDP1 cells with camptothecin (screen for TDP1 inhibitors); chicken DT40 Tdp1-/-;hTDP1 cells + 20 nM CPT, ATP luminescence, 48 h; Potency, µM (top dose mostly 46.2 µM), for inactives: at the highest dose activity change, negative = growth inhibition, most hits filed as inhibitors; 12% of 420,000 active; AID 686979; note: potency is the fitted concentration of half-maximal effect; % is set by controls: 0 for no effect and ±100 for the full control effect; nearly all actives have a fitted effect of over 55% in size
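Chicken DT40 Tdp1-/- cells complemented with human TDP1, 400 cells/well, exposed to compounds plus 20 nM camptothecin for at least 48 h at 37 C; viability read as ATP content by CellTiter-Glo luminescence.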
HepG2 tox: counter-screen for TGF-b inhibitors: cytotoxicity in HepG2 cells | HepG2 CAGA-GFP viability, ATP luminescence, 18 h | 0.76% of 410,000 active | Potency, µM (doses to about 46.1 µM), for inactives: at the highest dose activity change, negative = cytotoxicity, hits mostly cytotoxic; note: potency is the fitted concentration of half-maximal effect
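CellTiter-Glo luminescence gave cytotoxicity after 18 hours at 37 degrees C. The cells were HepG2 CAGA-GFP in 1% FBS DMEM, stimulated with 500 pg/mL TGF-beta after compound addition. %Activity was normalised to no-cell wells (complete cell-killing) and DMSO (no toxicity), and curves were fitted and classified.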
IL1B secr inh: inhibitors of inflammasome signaling (IL-1 beta secretion); THP-1 LPS/ATP IL-1B secretion, AlphaLISA, 16 h; hits give low values; activity change, % at 57.5 µM; 4.7% of 360,000 active; in the data active = activity change below about -50%; inconclusive = mostly about -30% to -49%; note: % is set by controls: 0 for no effect and ±100 for the full control effect
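Secreted IL-1B measured by AlphaLISA bead assay after 16 h compound exposure of THP-1 cells; compounds (final up to 57.5 uM) added 1 h before LPS (250 ng/mL) and ATP (1.25 mM) stimulation; lower signal means less secretion.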
S-ASM inh: inhibitors of human secretory acid sphingomyelinase; AID 504937; Potency, µM (titrated, usually from 57.5 µM), inactives show at the top dose activity change, negative = inhibition, actives largely listed as inhibitors; P17405; placental ASM, HMU-PC fluorogenic substrate, 60 min; 0.006% of 340,000 active; note: potency is the fitted concentration of half-maximal effect
Target sequence (P17405 47-631 limits assumed): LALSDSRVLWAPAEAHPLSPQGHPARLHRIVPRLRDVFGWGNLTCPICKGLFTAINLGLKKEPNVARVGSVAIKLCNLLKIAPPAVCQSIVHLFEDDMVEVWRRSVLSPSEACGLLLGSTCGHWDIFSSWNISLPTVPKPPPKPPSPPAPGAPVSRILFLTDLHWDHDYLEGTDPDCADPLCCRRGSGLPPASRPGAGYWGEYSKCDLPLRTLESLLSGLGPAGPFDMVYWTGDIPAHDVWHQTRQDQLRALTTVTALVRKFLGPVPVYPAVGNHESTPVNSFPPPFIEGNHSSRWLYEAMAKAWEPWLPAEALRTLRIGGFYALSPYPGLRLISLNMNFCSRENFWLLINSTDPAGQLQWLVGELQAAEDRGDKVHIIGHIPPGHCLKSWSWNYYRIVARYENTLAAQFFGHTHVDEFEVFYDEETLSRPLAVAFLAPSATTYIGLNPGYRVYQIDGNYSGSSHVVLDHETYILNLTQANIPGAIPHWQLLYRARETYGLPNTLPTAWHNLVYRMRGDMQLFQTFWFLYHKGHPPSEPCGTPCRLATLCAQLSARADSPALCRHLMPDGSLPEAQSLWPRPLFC
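Human placenta-derived ASM preincubated with compound 10 min at room temperature, then reacted with 9 uM (final) fluorogenic HMU-PC substrate for 60 min at 37 C. Stop solution raises pH to 10; fluorescence read at Ex 386/Em 447 nm.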
TGFb SMAD3 inh: blocks TGF-b signaling | HepG2 CAGA-GFP TGF-b/SMAD3 reporter, GFP fluorescence, 18 h; TGF-beta stimulated, 500 pg/mL final | Potency, µM (titrated, usually from 46.1 µM), inactives show top-dose activity, negative = inhibition, most hits filed as inhibitors | 1.2% of 410,000 active | AID 588855; note: potency is the fitted concentration of half-maximal effect; % is set by controls: 0 for no effect and ±100 for the full control effect; nearly all actives have a fitted effect of over 65% in size
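First, reporter cells (HEPG2 CAGA-GFP) rested 2 h at 37 degrees C. Next, compounds were pinned in and TGF-beta added to 500 pg/mL final. After 18 h, GFP was imaged per cell and summed per well.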
TDP1 cell noCPT: qHTS for Inhibitors of human tyrosyl-DNA phosphodiesterase 1 (TDP1): qHTS in cells in absence of CPT; DT40 Tdp1-/- hTDP1 cells, no CPT, ATP luminescence, 48 h; Potency, µM (doses to about 46.2 µM), without a hit: top-dose activity change, negative = growth inhibition, most hits filed as inhibitors; 15% of 420,000 active; note: potency is the fitted concentration of half-maximal effect; % is set by controls: 0 for no effect and ±100 for the full control effect; nearly all actives have a fitted effect of over 55% in size
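Luminescent ATP content (CellTiter-Glo) served as the growth readout. Knockout chicken DT40 cells expressing human TDP1 were exposed to compounds without camptothecin for a minimum 48 hr at 37 °C.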
Numbers without * were called inactive; i = inactive; ? = inconclusive; · = no result given. Unless noted, calls come from the whole dose curve; as a rule, active = well fitted curve in the direction sought with a large enough effect; inconclusive = small, poorly fitted or top-dose-only effect, or another doubt; inactive = no such curve, though single readings can be large; an effect the other way counts as inactive or inconclusive.

SMILES	TDP1 cell CPT	HepG2 tox	IL1B secr inh	S-ASM inh	TGFb SMAD3 inh	TDP1 cell noCPT
CC(C)(C)c1ccccc1NC(=O)c1ccc2c(c1)SC1=NS(=O)(=O)CCN12	29.1µM*	-12.9%	-25.6	3.4%	-8.5%	?
COc1ccc(-c2nc(SCC(=O)NCCCc3ccccc3)n[nH]2)cc1	16.4µM*	-10.3%	·	·	0.0%	20.6µM*
Cc1ccc(S(=O)(=O)NCC(=O)NCC(=O)NC(C)c2ccccc2Br)cc1C (stereo unspecified)	-12.1%	-83.8%	-17.8	4.2%	-5.4%	-23.3%
COc1ccc(-c2c([C@H]3[C@H]4C=CC[C@@H](C)[C@@H]4C(=O)N3Cc3ccccc3)ccc3ccccc23)cc1	10.3µM*	-15.4%	-10.1	-4.4%	?	10.3µM*
Cc1cc(OC(F)F)ccc1NC(=O)Nc1ccc([N+](=O)[O-])cc1	14.6µM*	-63.1%	?	-7.9%	?	18.4µM*
COCCCNC(=O)c1cc2c(-c3cccc(OC)c3)nn(C)c2s1	?	-9.3%	-2.2	-2.7%	-15.0%	?
O=C(CCCn1c(=O)c2sccc2n(Cc2cccc(Cl)c2)c1=O)NCc1ccc2c(c1)OCO2	?	-27.1%	·	·	?	-17.6%
COc1ccc(-c2csc(NC(=O)CC(C)C)n2)cc1	-8.4%	-17.3%	?	-1.2%	7.4%	?
COc1ccc2c(CNC3CCCCCC3)c(C(=O)O)n(Cc3ccc(C)cc3)c2c1	25.9µM*	-17.5%	·	·	?	?
COc1ccc(NC(=O)CSc2n[nH]c(-c3ccccc3)n2)cc1Cl	?	-14.4%	·	·	-26.9%	?
CCC(=O)C1=C(c2ccc(C)cc2)N(C(=O)CC)n2c(nnc2C2CCCCC2)S1	?	0.3%	·	·	15.3%	25.9µM*
Cc1ccnc(NC(=O)c2ccc3[nH]c(=O)c(=O)[nH]c3c2)c1	8.4%	7.6%	36.3	-1.1%	4.1%	8.0%
COc1cccc(N2CCN(C(=O)C3CCC(=O)N(C4CCCCCC4)C3)CC2)c1 (stereo unspecified)	14.6µM*	8.0%	i	2.9%	-28.4%	18.4µM*
Cc1nn(-c2nc3ccccc3[nH]2)c(N)c1-c1ccccc1	?	-14.9%	-19.6	-9.8%	-19.4%	16.4µM*
Cc1ccccc1-c1nc(CS(=O)(=O)CC(=O)NCCc2ccccc2)c(C)o1	?	-13.7%	-22.2	-2.4%	14.1µM*	-25.7%
Cc1cc(C)cc(N2CC(c3nnc(NC(=O)c4ccco4)s3)CC2=O)c1 (stereo unspecified)	-18.5%	-11.7%	·	·	-32.9%	-23.9%
CCOC(=O)c1c(NC(=O)CSc2nnc(-c3ccco3)o2)sc(C(C)=O)c1C	?	3.1%	18.0	-7.4%	1.4%	13µM*
COc1ccc2c(C(=O)c3ccc(C)cc3)n(CCCC(N)=O)[n+]([O-])c2c1	2.0%	-1.6%	-2.8	-7.1%	-13.4%	-17.4%
COCCNC(=O)C1(C)Cc2c(-c3cccc(C(F)(F)F)c3)ccnc2O1 (stereo unspecified)	9.2µM*	-25.9%	74.1	·	-14.5%	9.2µM*
O=C1NC(=Nc2ccc(O)cc2)S/C1=C/c1ccco1	?	-4.6%	19.4	3.1%	-12.3%	18.4µM*
CNc1ncnc2sc(-c3ccccc3)cc12	16.4µM*	-5.2%	-76.7*	-0.7%	5.0%	?
CCCC(=O)NC1CCCc2c1cnn2-c1ccc(C)c(C)c1 (stereo unspecified)	-14.5%	-7.6%	-4.4	1.0%	1.0%	?
Cc1cccc(NS(=O)(=O)c2ccc3c(c2)Cc2cc(S(=O)(=O)Nc4cccc(C)c4C)ccc2-3)c1C	6.51µM*	-1.5%	7.0	-9.2%	-5.7%	5.17µM*
COc1ccccc1-c1cnnc(N/N=C/c2ccc(-c3cccc(Br)c3)o2)n1	14.6µM*	-2.3%	-22.1	-11.7%	-9.8%	23.1µM*
Cc1ccc(NC(=O)C2CCCN(S(=O)(=O)c3cccc4cccnc34)C2)c(Br)c1 (stereo unspecified)	?	-27.7%	·	·	-21.8%	?
SMILES	TDP1 cell CPT	HepG2 tox	IL1B secr inh	S-ASM inh	TGFb SMAD3 inh	TDP1 cell noCPT
O=C1C(=Cc2ccc(F)cc2)CCc2ccccc21	16.4µM*	·	-13.0	·	·	20.6µM*
COc1c(C)cccc1C(=O)Nc1ccc(N2CCOCC2)c(Cl)c1	?	-18.9%	-69.2*	-0.2%	2.0%	?
Cc1ccccc1CSCC1Nc2ccc(C(=O)NCCc3ccccc3)cc2NC1=O (stereo unspecified)	?	2.6%	12.2	·	1.7%	?
CC(C)(C)c1ccc(C(=O)NCC(=O)OCCN2C(=O)c3ccccc3C2=O)cc1	-15.0%	4.3%	-3.4	1.6%	-0.2%	-17.6%
O=C(C[N+]12CCCc3cccc(c31)CCC2)c1ccc2ccccc2c1	5.01µM*	-7.5%	·	·	-28.0%	7.08µM*
Cc1cccc(C(=O)N(Cc2nc3ccccc3c(=O)[nH]2)C2CCCCC2)c1	?	-15.4%	0.0	-4.7%	0.0%	?
Cc1c(Cl)cccc1NC(=O)C1CC(=O)N(C2CCCC2)C1 (stereo unspecified)	0.0%	-7.1%	-57.8*	-3.7%	-16.2%	-7.0%
CCC(c1nnnn1-c1ccc2c(c1)OCCO2)N1CCN(CCN2CCOCC2)CC1 (stereo unspecified)	-6.6%	·	-0.5	·	·	6.7%
CCC(C(=O)c1ccc2ncccc2c1)c1ccccc1 (stereo unspecified)	14.6µM*	-41.5%	34.9	-4.3%	?	16.4µM*
O=C(CCl)Nc1cc(S(=O)(=O)N2CCCCCC2)ccc1Cl	3.66µM*	-14.4%	-101.4*	-0.9%	3.0%	2.59µM*
CN(C)c1ccc(/C=C(/NC(=O)c2ccccc2)C(=O)NCCCn2ccnc2)cc1	31.8%	-2.2%	-11.2	19.6%	17.9%	-4.1%
O=S(=O)(c1ccc(OC(F)(F)F)cc1)N1CCCC(c2ccccc2)C1 (stereo unspecified)	-9.3%	-17.2%	-3.7	-5.1%	-24.5%	-27.6%
COc1ccc(/C=N/NC(=O)c2cccc(NC(=O)c3ccccc3)c2)c(C(=O)O)c1OC	-18.2%	-15.2%	30.0	1.8%	-6.1%	-14.9%
O=C(NCc1ccc(F)cc1)c1cc2c(s1)CS(=O)(=O)C2	-8.0%	0.8%	9.8	-3.4%	-2.3%	3.5%
C=CCC[C@@H](Cc1ccc(F)cc1)C(=O)OC[C@H]1CCCN1C(=O)[C@@H](CC=C)CC(=O)N[C@H](CO)Cc1ccccc1	?	-20.1%	-18.8	-14.9%	?	?
O=C(c1cc(-c2ccccc2)nc2ccccc12)N1CCCC1	-1.2%	-8.9%	-3.0	-0.2%	-0.6%	-21.6%
CC(=O)N1c2ccc(S(=O)(=O)N3CCC(C(=O)N4CCCC(C)C4)CC3)cc2CC1C (stereo unspecified)	20.6µM*	-11.9%	1.2	-1.0%	-0.5%	?
CCOc1ccc(S(=O)(=O)n2nc(C)c(S(=O)(=O)N3CCOCC3)c2C)cc1	8.4%	8.0%	-5.2	-1.7%	-10.4%	26.0%
COCCCNC(=O)Cn1c(=O)n(-c2cccc(C)c2)c(=O)c2c1c1cc(C)ccc1n2C	-22.9%	-3.2%	·	·	-13.1%	?
